{"source": "PubChem BioAssay (Tox21)", "assay": "p53 small molecule agonists, cell-based qHTS assay: qHTS cell viability counter screen (AID 1963581); note: nearly all actives have a fitted effect of over 45% in size", "details": "p53RE-bla HCT-116 viability, ATP luminescence, 16 h; series mostly up to 66 µM", "how_it_was_run": "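In the same plates used for the p53 bla reporter, HCT-116 cells given compounds for 16 h at 37 C received CellTiter-Glo; luminescence was recorded 30 min later at room temperature.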", "note": "Results filed as inconclusive are left out. A call without a number means that no potency is given here. Unmarked numbers belong to inactive results. Active and inactive are the calls of the source. Calls come from the whole dose curve.", "data": [{"smiles": "c1cnc2c(n1)CCCC2", "values": [{"measurement": "Potency", "value": "inactive"}]}, {"smiles": "Cc1cnc(C)c(C)n1", "values": [{"measurement": "Potency", "value": "inactive"}]}, {"smiles": "OCCN(CCO)CCN(CCO)CCO", "values": [{"measurement": "Potency", "value": "inactive"}]}, {"smiles": "CC1CCC(C(C)CS)CC1S", "note": "(configuration not stated)", "values": [{"measurement": "Potency", "value": "inactive"}]}, {"smiles": "OC[C@@H](O)C(O)[C@@H](O)CO", "note": "(some centres not stated)", "values": [{"measurement": "Potency", "value": "inactive"}]}, {"smiles": "CCCCCCCC[Si](OCC)(OCC)OCC", "values": [{"measurement": "Potency", "value": "inactive"}]}, {"smiles": "C=C1C[C@@]23CC[C@H]4[C@@](C)(CCC[C@@]4(C)C(=O)O[C@@H]4O[C@H](CO)[C@@H](O)[C@H](O)[C@H]4O)[C@@H]2CC[C@]1(O[C@@H]1O[C@H](CO)[C@@H](O)[C@H](O[C@@H]2O[C@H](CO)[C@@H](O)[C@H](O)[C@H]2O)[C@H]1O[C@@H]1O[C@H](CO)[C@@H](O)[C@H](O)[C@H]1O)C3", "values": [{"measurement": "Potency", "value": "inactive"}]}, {"smiles": "Cc1ccc(C=O)s1", "values": [{"measurement": "Potency", "value": "inactive"}]}, {"smiles": "O=C(/C=C/c1ccccc1)OCCCc1ccccc1", "values": [{"measurement": "Potency", "value": "inactive"}]}, {"smiles": "COc1cc(OC)cc(OC)c1", "values": [{"measurement": "Potency", "value": "inactive"}]}, {"smiles": "CC(C)COC(=O)c1ccccc1", "values": [{"measurement": "Potency", "value": "inactive"}]}, {"smiles": "[O]=[Bi]", "values": [{"measurement": "activity change, negative = cytotoxicity", "value": "5.64% [at 5.99 µM]"}]}, {"smiles": "CNC(=O)N(c1ccccc1)c1ccccc1", "values": [{"measurement": "Potency", "value": "inactive"}]}, {"smiles": "C[C@H]1NCc2cc(-c3ccc4c(=O)c(C(=O)O)cn(C5CC5)c4c3OC(F)F)ccc21", "values": [{"measurement": "activity change, negative = cytotoxicity", "value": "-9.15% [at 13.5 µM]"}]}, {"smiles": "COCCC(=O)OC", "values": [{"measurement": "Potency", "value": "inactive"}]}, {"smiles": "CCCCCCCCCCOS(=O)(=O)O", "values": [{"measurement": "Potency", "value": "inactive"}]}, {"smiles": "CCOC(C)=O", "values": [{"measurement": "Potency", "value": "inactive"}]}, {"smiles": "CC(C)C(=O)OCc1ccccc1", "values": [{"measurement": "Potency", "value": "inactive"}]}, {"smiles": "CCN(CC)c1ccc(C=O)cc1", "values": [{"measurement": "Potency", "value": "inactive"}]}, {"smiles": "ON=C1CCCC1", "values": [{"measurement": "Potency", "value": "inactive"}]}, {"smiles": "Cc1c(NC(C)C)c(=O)n(-c2ccccc2)n1C", "values": [{"measurement": "Potency", "value": "inactive"}]}, {"smiles": "CCCCC(CC)COC(=O)c1ccccc1O", "note": "(configuration not stated)", "values": [{"measurement": "Potency", "value": "inactive"}]}, {"smiles": "CCOC(=O)C(O)c1ccccc1", "note": "(configuration not stated)", "values": [{"measurement": "Potency", "value": "inactive"}]}, {"smiles": "CC(=O)Oc1ccc(C(C)=O)cc1", "values": [{"measurement": "Potency", "value": "inactive"}]}, {"smiles": "CCCCCCCCOC(C)=O", "values": [{"measurement": "Potency", "value": "inactive"}]}, {"smiles": "CC(C)CC(=O)C1C(=O)c2ccccc2C1=O", "values": [{"measurement": "Potency", "value": "inactive"}]}, {"smiles": "COc1ccc2sc(C(=O)Nc3nnn[nH]3)c(OC(C)C)c2c1", "values": [{"measurement": "Potency", "value": "inactive"}]}, {"smiles": "N=C1C=CC(=C(c2ccc(N)cc2)c2ccc(N)cc2)C=C1", "values": [{"measurement": "Potency", "value": "inactive"}]}, {"smiles": "Nc1ccc(S(=O)(=O)O)c(N)c1", "values": [{"measurement": "Potency", "value": "inactive"}]}, {"smiles": "C=C(C)CCCC", "values": [{"measurement": "Potency", "value": "inactive"}]}, {"smiles": "COc1cc(C)ccc1C(C)C", "values": [{"measurement": "Potency", "value": "inactive"}]}, {"smiles": "COc1cc2c3cc1Oc1cc(ccc1O)C[C@@H]1c4c(cc(OC)c(O)c4Oc4ccc(cc4)C[C@@H]3N(C)CC2)CC[N+]1(C)C", "values": [{"measurement": "Potency", "value": "inactive"}]}]}
